Experimental data taken from PubChem BioAssay.
The other results are listed elsewhere or left out. Active and inactive are the calls of the source.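 The calls were made as follows, unless noted: active = mean inhibition over 43.08%, the solvent-only control mean plus 3 SD; inactive = the rest.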

Assays:
[1] = biological target: Nuclear receptor coactivator 3 (Homo sapiens) (UniProt Q9Y6Q9); assay: NCOA3 GAL4-fusion reporter inhibition – cell-based, luminescence, quadruplicate, confirmation (AID 588792); conditions: HEK293 GAL4-SRC3 luciferase reporter, at 3.6 µM, stronger effect = higher value;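 also: 0% = DMSO treated cells and 100% = gossypol at 36 µM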
[2] = tested on: transactivating tegument protein VP16 (Human herpesvirus 1), Gal4-VP16 luciferase reporter; assay: repression of VP16-driven luciferase reporter – cell-based, luminescence, high throughput, counter-screen for SRC3 inhibitor project (AID 588794; in the data active = inhibition above about 30%); conditions: mammalian cells, at 3.6 µM, stronger effect = higher value
[3] = biological target: Nuclear receptor coactivator 1 (Homo sapiens) (UniProt Q15788); assay: NCOA1 GAL4-fusion reporter inhibition – cell-based, luminescence, quadruplicate, confirmation (AID 588820;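 active = mean inhibition above 46.68%, the untreated control wells mean plus 3 SD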;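 also: 0% = DMSO wells and 100% = gossypol 36 µM treated wells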); conditions: HEK293 GAL4-SRC1 luciferase reporter, at 3.6 µM, stronger effect = higher value
[4] = repression of VP16-driven luciferase reporter – cell-based, luminescence, high throughput, counter-screen for SRC1 inhibitor project (AID 588824; in the data active = inhibition above about 25%); conditions: cell-based VP16 transactivation luciferase luminescence; at 3.6 µM; stronger effect = higher value
[5] = biological target: Photoreceptor-specific nuclear receptor (Homo sapiens) (UniProt Q9Y5X4); assay: retest of NR2E3-NCOR disrupting agonists – cell-based, luminescence, CHO-S two-hybrid, confirmation (AID 624378;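 active = average inhibition above a cutoff equal to the mean inhibition of all tested compounds plus one SD, cut at about 70% in these data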;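 also: 0% = DMSO in NR2E3 cells and 100% = DMSO in cells lacking NR2E3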); conditions: CHO-S mammalian two-hybrid NR2E3-NCOR, luciferase luminescence; at 3.98 µM; stronger effect = higher value
[6] = nonselective effects on VP16 transactivation – cell-based, luminescence, CHO-S, high throughput, counter-screen for NR2E3 agonist project, confirmation (AID 624379;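 active = mean inhibition above a cutoff equal to the average over all tested compounds plus one standard deviation, cut at about 70% in these data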;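 also: 0% = DMSO with VP16-transfected cells and 100% = DMSO with cells lacking VP16; higher means less reporter light so more repression of VP16 activity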); conditions: CHO-S GAL4-VP16 luciferase reporter, at 3.98 µM, stronger effect = higher value
[7] = StAR promoter reporter inhibitors, counter-screen for LRH-1 inverse agonist project, cell-based, luminescence, high throughput (AID 651611; in the data active = inhibition above about 28%); conditions: StAR promoter luciferase reporter counterscreen, at 3.6 µM, stronger effect = higher value
[8] = biological target: Nuclear receptor subfamily 5 group A member 2 (Homo sapiens) (UniProt O00482); assay: NR5A2 activity suppression in reporter cells – cell-based, luminescence, confirmation (AID 651613; in the data active = inhibition above about 42%;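 also: HEK293T cells co-transfected with LRH-1 and StAR promoter luciferase reporter; 0% = vehicle wells and 100% = parental cells lacking receptor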); conditions: cell-based LRH-1 luciferase reporter, inverse agonism; at 3.6 µM; stronger effect = higher value
[9] = biological target: Steroidogenic factor 1 (Homo sapiens) (UniProt Q13285); assay: inverse agonism at SF1 nuclear receptor – cell-based, luminescence, high throughput, counter-screen for LRH-1 inverse agonist project (AID 651614; in the data active = inhibition above about 44%;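 also: cells cotransfected with StAR promoter reporter and SF1 expression vector; 0% = vehicle on cells with receptor and 100% = vehicle on cells lacking receptor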); conditions: cell-based SF1 luciferase reporter, at 3.6 µM, stronger effect = higher value
[10] = compounds suppressing VP16-driven luciferase signal – cell-based, luminescence, high throughput, counter-screen for LRH-1 inverse agonist project (AID 651615; in the data active = inhibition above about 33%); conditions: Gal4-VP16 luciferase reporter cells, at 3.6 µM, stronger effect = higher value
[11] = tested on: transactivating tegument protein VP16 (Human herpesvirus 1); assay: compounds suppressing VP16-driven luciferase signal – cell-based, luminescence, single concentration, counter-screen for SRC2 inhibitor project (AID 652007; in the data active = inhibition above about 36%); conditions: cell-based VP16 transactivation luciferase reporter, at 8.9 µM, stronger effect = higher value
[12] = biological target: Nuclear receptor coactivator 2 (Homo sapiens) (UniProt Q15596); assay: inhibition of GAL4-SRC2 driven luciferase expression – cell-based, luminescence, HEK293, triplicate, confirmation (AID 652008;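 active = mean inhibition above 46.5%, the solvent-only control mean plus 3 SD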;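 also: 0% = DMSO-treated cells and 100% = Gossypol at 36 µM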); conditions: HEK293 GAL4-SRC2 luciferase reporter, at 8.9 µM, stronger effect = higher value
[13] = VP16-driven transactivation reporter suppression – cell-based, luminescence, HEK293, counter-screen for COUP-TFII antagonist project (AID 687007; in the data active = inhibition above about 13%); conditions: HEK293 Gal4-VP16 luciferase reporter, at 8.5 µM, stronger effect = higher value
[14] = biological target: COUP transcription factor 2 (Homo sapiens) (UniProt P24468); assay: retest of COUP-TFII reporter suppressors – cell-based, luciferase reporter, HEK293, triplicate, confirmation (AID 687008;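 active = mean inhibition over three repeats above a set limit taken from the earlier primary screen, cut at about 38% in these data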;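 also: 100% = cells given the luciferase reporter alone without the COUP-TF2 vector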); conditions: HEK293 NGFI-A luciferase reporter, luminescence; at 8.5 µM; stronger effect = higher value
[15] = biological target: Galanin receptor type 2 (Homo sapiens) (UniProt O43603); assay: blockers of human galanin receptor 2 – cell-based, confirmation (AID 866; in the data active = inhibition above about 27%;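 also: cells stimulated with galanin at about its EC80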); conditions: GALR2-expressing cells, antagonist mode, at 4 µM, stronger effect = higher value
[16] = nonspecific BLA reporter inhibition – CHO NFAT-bla cells, FRET readout, counter-screen for GALR2 antagonist project, confirmation (AID 867;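 active = inhibition above the mean inhibition across tested compounds plus 3 SD, cut at about 27% in these data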;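 also: 0% = 500 nM thapsigargin stimulated wells and 100% = unstimulated BSA only wells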); conditions: beta-lactamase FRET, thapsigargin-stimulated, at 4.2 µM, stronger effect = higher value
[17] = biological target: Receptor-interacting serine/threonine-protein kinase 2 (Homo sapiens) (UniProt O43353); assay: inhibitors of RIPK2 association with NOD2 – fluorescence, CHO cells, BLA complementation, triplicate, confirmation (AID 624370;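 active = mean inhibition across replicates above a set limit taken from the earlier primary screen, cut at about 21% in these data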;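 also: 0% = DMSO-only wells and the high end = clavulanate BLA-blocked wells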); conditions: CCF4 FRET, at 4.98 µM, stronger effect = higher value
[18] = BLA reporter readout interference – cell-based, CHO-K1 CMV-bla, CCF4 FRET, fluorescence, artefact control for NOD2-RIPK2 interaction inhibitor project, confirmation (AID 624371;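 active = mean inhibition above the low-control mean inhibition plus three low-control SD, cut at about 11% in these data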;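 also: 0% = DMSO only wells and 100% = clavulanate high control wells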); conditions: CCF4 FRET ratio, counterscreen, at 4.98 µM, stronger effect = higher value

Measured: inhibition

Sequence of Nuclear receptor subfamily 5 group A member 2 (Homo sapiens) (O00482 whole entry, looked up): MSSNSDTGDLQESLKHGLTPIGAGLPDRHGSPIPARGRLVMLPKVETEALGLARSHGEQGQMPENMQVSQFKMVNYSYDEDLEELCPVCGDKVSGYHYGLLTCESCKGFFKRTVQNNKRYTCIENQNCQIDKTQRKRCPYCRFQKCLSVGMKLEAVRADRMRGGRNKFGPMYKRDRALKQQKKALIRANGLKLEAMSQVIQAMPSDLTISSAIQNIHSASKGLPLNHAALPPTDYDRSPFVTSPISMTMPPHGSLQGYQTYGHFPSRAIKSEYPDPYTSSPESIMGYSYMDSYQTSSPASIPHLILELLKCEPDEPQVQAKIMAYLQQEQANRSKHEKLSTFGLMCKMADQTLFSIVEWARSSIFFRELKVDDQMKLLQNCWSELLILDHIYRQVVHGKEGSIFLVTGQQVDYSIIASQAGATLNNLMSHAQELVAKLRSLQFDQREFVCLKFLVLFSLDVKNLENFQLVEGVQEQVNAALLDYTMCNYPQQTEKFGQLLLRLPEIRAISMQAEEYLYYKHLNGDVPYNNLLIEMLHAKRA
Sequence of Nuclear receptor coactivator 3 (Homo sapiens) (Q9Y6Q9 whole entry, looked up, the tested form may be a part): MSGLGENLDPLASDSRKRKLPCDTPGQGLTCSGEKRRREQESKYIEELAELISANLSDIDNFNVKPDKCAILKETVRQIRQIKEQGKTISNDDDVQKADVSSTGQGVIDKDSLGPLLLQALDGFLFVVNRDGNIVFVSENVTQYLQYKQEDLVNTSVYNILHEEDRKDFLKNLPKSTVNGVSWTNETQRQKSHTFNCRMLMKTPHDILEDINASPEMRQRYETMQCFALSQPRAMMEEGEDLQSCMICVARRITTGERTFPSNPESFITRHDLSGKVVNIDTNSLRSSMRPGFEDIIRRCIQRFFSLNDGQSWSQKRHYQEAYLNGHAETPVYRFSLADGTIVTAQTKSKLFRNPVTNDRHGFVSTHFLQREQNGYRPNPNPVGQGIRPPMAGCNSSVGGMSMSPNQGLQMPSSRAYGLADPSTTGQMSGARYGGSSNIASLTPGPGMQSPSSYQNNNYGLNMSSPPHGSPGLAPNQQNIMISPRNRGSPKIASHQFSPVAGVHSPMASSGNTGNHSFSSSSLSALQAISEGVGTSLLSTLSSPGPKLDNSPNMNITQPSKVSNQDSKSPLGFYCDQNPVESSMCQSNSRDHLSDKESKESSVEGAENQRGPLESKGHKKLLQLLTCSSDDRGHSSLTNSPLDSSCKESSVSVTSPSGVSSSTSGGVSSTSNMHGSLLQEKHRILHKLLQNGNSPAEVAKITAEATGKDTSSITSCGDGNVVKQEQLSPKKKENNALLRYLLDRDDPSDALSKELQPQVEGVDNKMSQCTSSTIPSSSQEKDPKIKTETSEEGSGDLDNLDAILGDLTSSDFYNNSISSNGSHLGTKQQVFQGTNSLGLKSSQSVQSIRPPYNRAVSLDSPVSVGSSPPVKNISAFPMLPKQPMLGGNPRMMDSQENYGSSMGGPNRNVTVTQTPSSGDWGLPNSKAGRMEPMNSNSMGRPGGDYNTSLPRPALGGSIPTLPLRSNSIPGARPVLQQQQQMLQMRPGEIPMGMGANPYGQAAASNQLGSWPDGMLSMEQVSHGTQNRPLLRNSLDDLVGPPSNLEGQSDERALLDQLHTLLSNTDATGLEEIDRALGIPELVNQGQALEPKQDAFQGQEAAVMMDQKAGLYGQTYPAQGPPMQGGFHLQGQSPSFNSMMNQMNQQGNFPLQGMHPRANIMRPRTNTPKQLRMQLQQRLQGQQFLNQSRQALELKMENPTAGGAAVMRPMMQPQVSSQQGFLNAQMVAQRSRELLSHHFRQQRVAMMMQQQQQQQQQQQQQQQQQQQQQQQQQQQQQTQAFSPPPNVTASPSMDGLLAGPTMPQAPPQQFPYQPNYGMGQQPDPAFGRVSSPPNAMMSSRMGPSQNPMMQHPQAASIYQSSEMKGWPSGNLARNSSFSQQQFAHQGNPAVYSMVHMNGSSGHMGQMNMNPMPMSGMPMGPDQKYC
Sequence of Nuclear receptor coactivator 2 (Homo sapiens) (Q15596 whole entry, looked up, the tested form may be a part): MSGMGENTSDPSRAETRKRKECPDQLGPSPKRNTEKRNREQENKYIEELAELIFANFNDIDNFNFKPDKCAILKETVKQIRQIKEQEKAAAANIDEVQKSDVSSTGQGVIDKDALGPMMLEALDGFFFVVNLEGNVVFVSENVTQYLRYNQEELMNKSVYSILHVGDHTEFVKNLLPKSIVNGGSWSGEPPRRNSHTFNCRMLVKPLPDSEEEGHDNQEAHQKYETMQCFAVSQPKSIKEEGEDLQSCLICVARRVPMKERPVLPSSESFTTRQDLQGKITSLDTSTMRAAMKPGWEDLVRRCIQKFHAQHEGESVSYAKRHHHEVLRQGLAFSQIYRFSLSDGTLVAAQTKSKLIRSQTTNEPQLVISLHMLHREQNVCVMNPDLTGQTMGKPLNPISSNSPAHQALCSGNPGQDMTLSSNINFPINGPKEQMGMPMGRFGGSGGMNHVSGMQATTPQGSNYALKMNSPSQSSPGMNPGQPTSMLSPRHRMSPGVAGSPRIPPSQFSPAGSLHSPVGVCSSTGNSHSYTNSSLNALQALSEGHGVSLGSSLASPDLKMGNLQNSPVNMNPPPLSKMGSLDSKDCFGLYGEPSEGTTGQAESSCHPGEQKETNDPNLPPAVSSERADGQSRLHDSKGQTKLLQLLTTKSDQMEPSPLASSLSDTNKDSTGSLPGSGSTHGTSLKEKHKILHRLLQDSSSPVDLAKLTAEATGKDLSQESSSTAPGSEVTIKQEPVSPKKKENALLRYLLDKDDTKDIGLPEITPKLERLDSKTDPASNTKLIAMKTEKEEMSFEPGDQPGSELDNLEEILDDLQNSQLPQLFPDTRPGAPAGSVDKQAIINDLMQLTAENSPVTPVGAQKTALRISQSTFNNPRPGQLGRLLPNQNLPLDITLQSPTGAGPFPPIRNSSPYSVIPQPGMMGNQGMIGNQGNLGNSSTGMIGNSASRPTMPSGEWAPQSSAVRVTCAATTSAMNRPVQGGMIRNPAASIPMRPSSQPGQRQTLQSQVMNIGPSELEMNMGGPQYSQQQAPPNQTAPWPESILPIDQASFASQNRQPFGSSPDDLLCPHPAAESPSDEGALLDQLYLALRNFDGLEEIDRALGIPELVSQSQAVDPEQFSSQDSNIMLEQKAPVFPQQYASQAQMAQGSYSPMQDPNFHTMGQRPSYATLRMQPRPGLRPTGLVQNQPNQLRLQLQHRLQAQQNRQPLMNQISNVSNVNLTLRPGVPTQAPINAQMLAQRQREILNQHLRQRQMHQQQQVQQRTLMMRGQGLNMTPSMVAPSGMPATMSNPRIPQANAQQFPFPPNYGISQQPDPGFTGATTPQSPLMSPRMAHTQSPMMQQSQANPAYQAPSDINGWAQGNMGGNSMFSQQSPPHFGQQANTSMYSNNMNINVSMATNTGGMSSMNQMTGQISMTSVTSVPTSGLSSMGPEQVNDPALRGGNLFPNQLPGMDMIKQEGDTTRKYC
Sequence of Steroidogenic factor 1 (Homo sapiens) (Q13285 whole entry, looked up, the tested form may be a part): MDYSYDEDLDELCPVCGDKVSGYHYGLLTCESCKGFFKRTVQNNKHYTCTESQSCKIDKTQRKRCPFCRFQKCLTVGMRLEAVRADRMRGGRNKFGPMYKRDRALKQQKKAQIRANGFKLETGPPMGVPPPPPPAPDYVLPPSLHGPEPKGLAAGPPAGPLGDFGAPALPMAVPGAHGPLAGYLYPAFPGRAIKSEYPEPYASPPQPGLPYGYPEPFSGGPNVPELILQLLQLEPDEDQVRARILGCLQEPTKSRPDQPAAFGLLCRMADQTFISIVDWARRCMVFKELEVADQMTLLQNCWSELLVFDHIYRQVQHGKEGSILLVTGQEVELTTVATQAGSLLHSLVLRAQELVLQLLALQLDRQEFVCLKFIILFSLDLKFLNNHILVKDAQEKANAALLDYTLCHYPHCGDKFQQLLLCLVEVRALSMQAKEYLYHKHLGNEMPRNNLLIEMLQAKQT
Sequence of Photoreceptor-specific nuclear receptor (Homo sapiens) (Q9Y5X4 whole entry, looked up): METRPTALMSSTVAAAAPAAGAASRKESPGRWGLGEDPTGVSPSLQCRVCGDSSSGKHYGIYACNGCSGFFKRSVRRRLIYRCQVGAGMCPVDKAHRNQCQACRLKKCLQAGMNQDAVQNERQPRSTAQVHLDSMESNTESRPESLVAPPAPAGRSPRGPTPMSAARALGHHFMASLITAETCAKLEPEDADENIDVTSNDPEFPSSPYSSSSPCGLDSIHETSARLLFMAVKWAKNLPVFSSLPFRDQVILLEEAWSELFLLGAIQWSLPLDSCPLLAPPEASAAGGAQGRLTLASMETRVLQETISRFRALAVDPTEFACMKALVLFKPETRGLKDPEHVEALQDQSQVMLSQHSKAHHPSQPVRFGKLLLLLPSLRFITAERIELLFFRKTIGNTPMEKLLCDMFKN
Sequence of COUP transcription factor 2 (Homo sapiens) (P24468 whole entry, looked up): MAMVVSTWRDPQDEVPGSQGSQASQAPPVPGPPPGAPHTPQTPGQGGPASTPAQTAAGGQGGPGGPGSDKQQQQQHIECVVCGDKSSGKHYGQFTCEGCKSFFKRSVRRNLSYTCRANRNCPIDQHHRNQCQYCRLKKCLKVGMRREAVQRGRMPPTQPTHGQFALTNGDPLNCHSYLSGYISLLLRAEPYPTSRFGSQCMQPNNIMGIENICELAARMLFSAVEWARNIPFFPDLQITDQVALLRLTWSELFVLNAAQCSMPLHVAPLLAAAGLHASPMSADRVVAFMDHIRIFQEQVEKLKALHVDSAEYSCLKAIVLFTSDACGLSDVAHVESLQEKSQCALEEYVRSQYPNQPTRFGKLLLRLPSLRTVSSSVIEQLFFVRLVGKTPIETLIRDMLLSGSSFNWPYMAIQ

C=CCn1c(C)cc(C2=NNC(=NCC)SC2)c1C
active: [1] 87% | [2] 85.3% | [3] 74.7% | [4] 81% | [5] 77.4% | [6] 73% | [7] 82.1% | [8] 75.7% | [9] 79.8% | [10] 75.6% | [11] 81.8% | [12] 93% | [13] 82% | [14] 105%

CCOc1cc(/C=C(/C#N)c2ccc(Cl)cc2)cc(Cl)c1OCC(=O)O
inactive: [3] 29.6% | [5] 62.7%
active: [1] 51.4% | [2] 45.5% | [4] 36.9% | [6] 77.7% | [11] 77.6% | [12] 91%

S=C(NN=C(c1ccccc1)c1ccccn1)N(Cc1ccccn1)Cc1ccccn1
active: [1] 84% | [2] 87.2% | [3] 85% | [4] 89.7% | [7] 91% | [8] 105% | [9] 96.4% | [10] 77.2%

CC1=NN(c2nc3ccccc3[nH]2)C(=O)C1Cc1ccccc1 (configuration not stated)
active: [1] 53.5% | [2] 68% | [3] 48.1% | [4] 67.5% | [7] 70.3% | [8] 101% | [9] 88.7% | [10] 83.6%

CC(C)(C)c1ccc(Oc2ccc(N)cc2)cc1
active: [1] 68.3% | [2] 61.4% | [3] 52.4% | [4] 57.7% | [6] 71.6% | [7] 71.2% | [8] 88.6% | [9] 78.9% | [10] 60.1% | [11] 90.2% | [12] 95.2% | [13] 91.8% | [14] 101%
inactive: [5] 36.9%

C(=NNc1ccc2ccccc2n1)c1ccccn1
active: [1] 60.6% | [7] 65.4% | [8] 51% | [9] 59.2%
inactive: [2] -12% | [3] -75.3% | [4] -33.3% | [10] -44.1%

Cc1cn([C@@H](CCCCNC(=O)OC(C)(C)C)C(=O)NCCCCCCCCCCC(=O)N2CCN(C(=O)OC(C)(C)C)CC2)nn1
inactive: [1] 12.4% | [2] 25.6% | [3] 4.04%
active: [4] 41.8%

NC(=O)c1sc2nccc(Nc3ccccc3)c2c1N
active: [1] 70.9% | [2] 47.7% | [3] 53.8% | [4] 39.8%

CCCCCn1c2c(c(=N)c3ccccc31)CCC2
inactive: [3] 32%
active: [1] 45.1% | [2] 61.1% | [4] 60% | [7] 44.3% | [8] 108% | [9] 83% | [10] 90.9%

COc1cccc(/C=N/Nc2ncnc3scc(-c4ccccc4)c23)c1O
active: [1] 83.3% | [2] 70.3% | [3] 76.8% | [4] 65.2% | [7] 89.1% | [8] 103% | [9] 89.4% | [10] 65.1%

O=C(Nc1ccc(S(=O)(=O)N2CCCC2)cc1)c1ccc(CN2CCc3ccccc3C2)cc1
active: [2] 56.4% | [4] 56.9% | [7] 51.4% | [8] 74.5% | [9] 75.2% | [10] 68.7%
inactive: [1] 28.1% | [3] 8.79%

N=C1C=CC(=C(c2ccc(N)cc2)c2ccc(N)cc2)C=C1
active: [1] 56.2% | [2] 60% | [4] 45.9% | [7] 54.9% | [8] 110% | [9] 85.2% | [10] 88.5%
inactive: [3] 45.2%

NC(=Nc1nc(-c2ccccn2)cc2ccccc12)c1ccccn1
active: [1] 79% | [2] 47.7% | [3] 65.6% | [4] 28.4% | [7] 91.8% | [8] 107% | [9] 88.8% | [10] 59.3%

CC[n+]1c(C=C2C=C(C)OC(C)=C2)sc2ccccc21
inactive: [1] 42.2% | [3] 40.9%
active: [2] 67.2% | [4] 71.5% | [7] 70.3% | [8] 108% | [9] 85% | [10] 92.9%

Cc1[nH]c(=O)c(C(=O)/C=C/c2ccccc2)c2c1CCCC2
inactive: [5] 24.6% | [6] 48%
active: [1] 66.8% | [2] 56.1% | [3] 70.5% | [4] 57.9% | [7] 54.4% | [8] 71.7% | [9] 68.2% | [10] 74.8% | [11] 50.1% | [12] 63.9%

CC[C@H]1CN2CCc3cc(OC)c(OC)cc3[C@@H]2C[C@@H]1C[C@H]1NCCc2cc(OC)c(OC)cc21
active: [15] 102% | [16] 92.8% | [1] 98.3% | [2] 97.2% | [3] 92.6% | [4] 96.4% | [17] 30.7% | [5] 97.8% | [6] 99.2% | [7] 94.6% | [8] 109% | [9] 97.7% | [10] 96.4%
inactive: [18] -0.09%
